Values without a mark were called inactive. Records with an inconclusive call do not appear. A call without a number means that no potency is given here. Active and inactive are the calls of the source. Calls follow the shape of the dose curve; as a rule, active = well fitted curve in the direction sought with a large enough effect; inconclusive = small, poorly fitted or top-dose-only effect, or another doubt; inactive = no such curve, though single readings can be large; an effect the other way counts as inactive or inconclusive.
Assays:
[1] = target: Glutathione peroxidase 1 (Homo sapiens) (UniProt P07203); test: Primary qHTS Assay for Inhibitors of Recombinant Selenoprotein Glutathione Peroxidase 1 (GPX1) (AID 1845191); conditions: recombinant GPX1, GR-coupled NADPH fluorescence, 15 min; series mostly up to 48.8 µM; also: nearly all actives have a fitted effect of over 65% in size; also: potency is read from the fitted curve at half-maximal effect
Sequence of Glutathione peroxidase 1 (Homo sapiens) (P07203 whole entry, looked up): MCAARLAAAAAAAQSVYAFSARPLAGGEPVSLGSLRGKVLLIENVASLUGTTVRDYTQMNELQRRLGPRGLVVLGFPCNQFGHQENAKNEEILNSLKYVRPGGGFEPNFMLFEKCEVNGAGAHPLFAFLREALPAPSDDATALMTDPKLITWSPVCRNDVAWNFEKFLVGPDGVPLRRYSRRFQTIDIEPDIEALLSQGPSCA
Method in brief: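 NADPH consumption tracked by fluorescence at 340/450 nm between t=0 and t=15 min, room temperature. Final mix: 10 nM GPX1, 100 nM glutathione reductase, 1 mM GSH, 0.5 mM NADPH, 0.5 mM cumene hydroperoxide, 0.01% BSA; 30 min compound–enzyme preincubation.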

[2] = target: Phospholipid hydroperoxide glutathione peroxidase GPX4 (Homo sapiens) (UniProt P36969); test: Primary qHTS Assay for Inhibitors of Recombinant Selenoprotein Glutathione Peroxidase 4 (GPX4) (AID 1845192); conditions: recombinant GPX4, GR-coupled NADPH fluorescence, 15 min; series mostly up to 50 µM; also: nearly all actives have a fitted effect of over 65% in size; also: potency is read from the fitted curve at half-maximal effect
Sequence of Phospholipid hydroperoxide glutathione peroxidase GPX4 (Homo sapiens) (P36969 whole entry, looked up): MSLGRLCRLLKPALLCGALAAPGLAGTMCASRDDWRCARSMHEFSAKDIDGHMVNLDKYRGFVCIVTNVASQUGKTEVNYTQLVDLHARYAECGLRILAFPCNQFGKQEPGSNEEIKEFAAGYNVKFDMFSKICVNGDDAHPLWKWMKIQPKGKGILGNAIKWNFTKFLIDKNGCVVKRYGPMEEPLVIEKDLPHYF
Method in brief: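 NADPH consumption followed by fluorescence at 340/450 nm, t=0 and after 15 min at room temperature. Reaction started with cumene hydroperoxide (0.5 mM final) after 30 min compound–GPX4 preincubation; final 200 nM GPX4, 100 nM GR, 1 mM GSH, 0.5 mM NADPH.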

[3] = target: Luciferin 4-monooxygenase (Photinus pyralis) (UniProt P08659); test: Primary firefly luciferase (FLuc) qHTS assay for identification of artifact compounds. (AID 1845220); conditions: purified firefly luciferase, luminescence, 5 min; series mostly up to 54.1 µM; also: nearly all actives have a fitted effect of over 60% in size; also: potency is read from the fitted curve at half-maximal effect
Method in brief: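 Compounds sat 15 min at room temperature with 10 uM luciferin and 10 uM ATP (pH 7.6 Tris acetate). Firefly luciferase (10 nM final) was then added, and luminescence was read 5 min later. Data normalized to no-enzyme and DMSO controls were Hill-fitted.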

[4] = Primary fluorescence-based thiol-reactive (MSTI) qHTS assay for identification of artifact compounds. (AID 1845221); conditions: MSTI thiol-reactivity probe, 1 h; series mostly up to 53.8 µM; also: nearly all actives have a fitted effect of over 65% in size; also: potency is read from the fitted curve at half-maximal effect;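 as to activity change, negative = thiol reactive: thiol-reactive compounds lower the probe fluorescence signal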
Method in brief: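 MSTI probe at 4 uM final in 2% DMSO/PBS pH 7.4; compounds, 1 h at room temperature in dark. Fluorescence Ex/Em 525/598 nm, normalised to Acetyl-MSTI and MSTI, fitted to 4-parameter Hill.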

[5] = tested on: Nanoluciferase (engineered Oplophorus gracilirostris luciferase); test: Primary Nanoluciferase (NLuc) qHTS assay for identification of artifact compounds. (AID 1845222); conditions: NLuc-conditioned medium, Nano-Glo luminescence, 5 min; series mostly up to 54.1 µM
Method in brief: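 Luminescence from secreted NLuc (filtered, 1:55-diluted S16 cell medium) read 5 min after Nano-Glo substrate; compounds preincubated 15 min, RT. Hill fits of inhibition normalized to DMSO and no-enzyme.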

[6] = Primary redox qHTS assay for identification of artifact compounds. (AID 1845223); conditions: Amplex Red/HRP redox cycling with DTT, fluorescence; series mostly up to 53.8 µM; also: potency is read from the fitted curve at half-maximal effect
Method in brief: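 Redox-cycling detection via DTT (250 uM final) oxidation coupled to Amplex Red (25 uM)/HRP (250 mU/mL) in HBSS. 15 min preincubation plus 30 min after DTT, room temperature. Ex/Em 525/598 nm; 4-parameter Hill fit against DMSO and 10 uM DA3003.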

Row | SMILES | Potency [1] | Potency [2] | Potency [3] | Potency [4] | Potency [5] | Potency [6] | activity change, negative = inhibition [3] | activity change, negative = thiol reactive [4] | activity, negative = inhibition [5] | redox activity (% of DA3003) [6]
1 | CC1CCCCN1S(=O)(=O)c1ccc(N2CCCC2=O)cc1 (stereo not drawn) | inactive | inactive | inactive | inactive | inactive | inactive | – | – | – | –
2 | N#Cc1cnc2cnc(NCc3cccnc3)cc2c1Nc1ccc(F)c(Cl)c1 | inactive | inactive | inactive | inactive | inactive | inactive | – | – | – | –
3 | CC(C)c1cc2c(c(O)c1O)[C@@]13CCCC(C)(C)[C@@H]1[C@H](OC3=O)C2=O | inactive | inactive | inactive | 2.33 µM (active) | inactive | 16.5 µM (active) | – | – | – | –
4 | Cc1cc(Nc2nc(NC(C)c3ncc(F)cn3)ncc2Cl)n[nH]1 (stereo not drawn) | inactive | inactive | inactive | inactive | inactive | inactive | – | – | – | –
5 | CN1CCN(C2CCC(n3cc(-c4ccc(Oc5ccccc5)cc4)c4c(N)ncnc43)CC2)CC1 (stereo not drawn) | inactive | inactive | inactive | inactive | inactive | inactive | – | – | – | –
6 | CCNC(=O)C1OC(n2cnc3c(N)nc(NCCc4ccc(CCC(=O)O)cc4)nc32)C(O)C1O (stereo not drawn) | inactive | inactive | inactive | inactive | inactive | inactive | – | – | – | –
7 | Nc1nc2c(c(=O)[nH]1)C[C@@H](CCc1ccc(C(=O)N[C@@H](CCC(=O)O)C(=O)O)cc1)CN2 | inactive | inactive | inactive | inactive | inactive | inactive | – | – | – | –
8 | CC(C)CCC1(O)C(=O)C(C)(C)C(O[C@@H]2O[C@H](CO)[C@@H](O)[C@H](O)[C@H]2O)C(C)(C)C1O (stereo partly drawn) | inactive | inactive | inactive | 2.32 µM (active) | inactive | inactive | – | – | – | –
9 | CC(=O)O[C@@H]1C[C@@H](OC(C)=O)C(C)(C)/C=C/[C@H](C)[C@H](OC(C)=O)[C@@]2(O)C[C@H](C)[C@H](OC(=O)c3ccccc3)[C@@H]2/C=C/1C | inactive | inactive | inactive | inactive | inactive | inactive | – | – | – | –
10 | CCc1cccc(CC)c1NC(=O)c1nn(C)c2c1CCc1cnc(Nc3ccc(C(=O)NC4CCN(C)CC4)cc3OC(F)(F)F)nc1-2 | inactive | inactive | inactive | inactive | inactive | inactive | – | – | – | –
11 | O=C(Cc1ccc(-c2ccccc2)cc1)NC1CCC1 | inactive | inactive | inactive | inactive | inactive | inactive | – | – | – | –
12 | Cc1cccc(-c2[nH]c(Cc3cccc(C(N)=O)c3)nc2-c2ccc3nccnc3c2)n1 | inactive | inactive | inactive | inactive | inactive | inactive | – | – | – | –
13 | CCN1CCN(Cc2ccc(NC(=O)Nc3ccc(Oc4cc(NC)ncn4)cc3)cc2C(F)(F)F)CC1 | inactive | inactive | inactive | inactive | inactive | inactive | – | – | – | –
14 | Cc1cc(C)c(Nc2ccnc(Nc3ccc(C#N)cc3)n2)c(C)c1 | inactive | inactive | inactive | inactive | inactive | inactive | – | – | – | –
15 | CC1(C)C2CC(OC3OC(COC4OCC(O)(CO)C4O)C(O)C(O)C3O)C1(C)CC2O (stereo not drawn) | inactive | inactive | inactive | inactive | inactive | inactive | – | – | – | –
16 | COc1cc2c(c(OC)c1CC=C(C)C)C[C@H](c1ccc(O)cc1O)CO2 | inactive | inactive | inactive | 13.1 µM (active) | inactive | inactive | – | – | – | –
17 | COC(=O)N(C)c1c(N)nc(-c2nn(Cc3ccccc3F)c3ncccc23)nc1N | inactive | inactive | inactive | inactive | inactive | inactive | – | – | – | –
18 | CC1(C)C[C@H](O)C[C@@]2(C)OC(=O)C=C12 | inactive | inactive | inactive | 39.8 µM (active) | inactive | inactive | – | – | – | –
19 | CON(C)C(=O)[C@H](O)[C@H](Cc1ccccc1)NC(=O)c1cc2cc(Cl)ccc2[nH]1 | inactive | inactive | inactive | inactive | inactive | inactive | – | – | – | –
20 | O=C(O)CC1CCC(c2ccc(-c3ccc4nc(C(=O)NCc5ccc(OC(F)(F)F)cc5)cn4c3)cc2)CC1 (stereo not drawn) | inactive | inactive | inactive | inactive | inactive | inactive | – | – | – | –
21 | C[C@H](NC(c1cccc(C[P+](=O)O)c1)[C@H](C)O)c1ccc(Cl)c(Cl)c1 (stereo partly drawn) | inactive | inactive | inactive | inactive | inactive | inactive | – | – | – | –
22 | C=C1C(O)C(O)C2(CC3C(C)=CCC4C(C)(CO)CCCC34C)OC2C1O (stereo not drawn) | inactive | inactive | inactive | inactive | inactive | inactive | – | – | – | –

Row | SMILES | Potency [1] | Potency [2] | Potency [3] | Potency [4] | Potency [5] | Potency [6] | activity change, negative = inhibition [3] | activity change, negative = thiol reactive [4] | activity, negative = inhibition [5] | redox activity (% of DA3003) [6]
23 | C=C[C@@H]1[C@H](O[C@@H]2O[C@H](CO)[C@@H](O)[C@H](O)[C@H]2O)OC=C(C(=O)O)[C@H]1CCOC(=O)/C=C/c1ccc(O)c(O)c1 | inactive | inactive | inactive | 1.3 µM (active) | inactive | inactive | – | – | – | –
24 | Nc1nc2c(ncn2[C@@H]2O[C@H](CO)[C@@H](O)[C@H]2O)c(=O)[nH]1 | inactive | inactive | inactive | inactive | inactive | inactive | – | – | – | –
25 | CC(=O)N1CCc2ccc(O)c(OC3OC(COC4OCC(O)(CO)C4O)C(O)C(O)C3O)c2C1Cc1ccc(O)cc1 (stereo not drawn) | inactive | inactive | inactive | inactive | inactive | inactive | – | – | – | –
26 | CC(=O)OC1C(c2ccccc2)CCC(c2ccccc2)C1OC(C)=O (stereo not drawn) | inactive | inactive | inactive | inactive | inactive | inactive | – | – | – | –
27 | C[C@H](C(=O)NC1CCCC1)N(C(=O)Cn1nnc(-c2ccc3c(c2)OCO3)n1)C1CCCCC1 | inactive | inactive | inactive | inactive | inactive | inactive | – | – | – | –
28 | COC(=O)C[C@H]1C(C)(C)[C@H](OC(=O)C(C)C)[C@@]2(O)C(=O)[C@]1(C)C1CC[C@]3(C)C(CC(=O)O[C@H]3c3ccoc3)[C@]13O[C@@H]32 (stereo partly drawn) | inactive | inactive | inactive | inactive | inactive | inactive | – | – | – | –
29 | C/C(=C\CCC(C)CCO)C(=O)O[C@@H]1[C@@H](O)[C@H](OC2OC=C(C(=O)O)C3CCC(C)(O)C23)O[C@H](CO)[C@H]1O (stereo partly drawn) | inactive | inactive | inactive | 8.22 µM (active) | inactive | inactive | – | – | – | –
30 | Nc1ncnc2c1ncn2CCNCCCCCO | inactive | inactive | inactive | inactive | inactive | inactive | – | – | – | –
31 | COc1ncc(Nc2ncc([C@H](C)N3CCN(S(C)(=O)=O)CC3)cc2-c2nc(C)nc(N)n2)cc1F | inactive | inactive | inactive | inactive | inactive | inactive | – | – | – | –
32 | COc1ccc(-c2ccc3c(N4CCOCC4)nc(N4CC(C)OC(C)C4)nc3n2)cc1CO (stereo not drawn) | 18 µM (active) | 22.7 µM (active) | inactive | inactive | inactive | inactive | – | – | – | –
33 | CC/C=C\C/C=C\C/C=C\CCCCCCCC(=O)OCC(O)COC1OC(CO)C(O)C(O)C1O (stereo not drawn) | inactive | inactive | inactive | inactive | inactive | inactive | – | – | – | –
34 | COc1ccc(/C=C/C(=O)O[C@@H]2[C@@H](O)[C@@H](O)[C@H](O[C@@H]3C=C(CO)[C@H]4[C@H](O[C@@H]5O[C@H](CO)[C@@H](O)[C@H](O)[C@H]5O)OC=C[C@H]43)O[C@H]2C)cc1O | inactive | inactive | inactive | 3.98 µM (active) | inactive | inactive | – | – | – | –
35 | NC1CCCCN(c2c(F)cc3c(=O)c(C(=O)O)cn(C4CC4)c3c2Cl)C1 (stereo not drawn) | inactive | inactive | inactive | inactive | inactive | inactive | – | – | – | –
36 | Cc1cc(C(=O)N2CCCCc3ccccc32)ccc1CNC(=O)N1CCC[C@H]1C(=O)N(C)C | inactive | inactive | inactive | inactive | inactive | inactive | – | – | – | –
37 | CCc1ccc(Cc2ccc3c(c2)[C@]2(OC3)O[C@H](CO)[C@@H](O)[C@H](O)[C@H]2O)cc1 | inactive | inactive | inactive | inactive | inactive | inactive | – | – | – | –
38 | CNC(=O)c1cc(Oc2ccc3nc(N[C@@H]4CCCC[C@H]4O)sc3c2)ccn1 | inactive | inactive | 12 µM (active) | inactive | inactive | inactive | – | – | – | –
39 | O=C(/C=C\c1ccc(O)cc1)N[C@@H](Cc1ccc(O)cc1)C(=O)O | inactive | inactive | inactive | 6.56 µM (active) | inactive | inactive | – | – | – | –
40 | CC[C@@](C)(Nc1ccnc(-c2c[nH]c3ncccc23)n1)C(=O)NCC(F)(F)F | inactive | inactive | inactive | inactive | inactive | inactive | – | – | – | –
41 | COc1c2ccoc2cc2oc(CO[C@@H]3O[C@H](CO)[C@@H](O)[C@H](O)[C@H]3O)cc(=O)c12 | inactive | inactive | inactive | inactive | inactive | inactive | – | – | – | –
42 | CC(=O)OC1CC2(C)C3=CCC4(C)C5C(O)C(O)C(C(C)C)C5(C)CCC4(C)C3CCC2C(C)(C)C1OC1OC(CO)C(O)C(O)C1O (stereo not drawn) | inactive | inactive | inactive | inactive | inactive | inactive | – | – | – | –
43 | COCC1OC(OC(C)(C)C2CCC3(C)C=C(C4CCC5C4(C)CC(O)C4OC(C(C)(C)OC6OC(CO)C(O)C(O)C6NC(C)=O)CCC45C)CCC3O2)C(NC(C)=O)C(O)C1O (stereo not drawn) | inactive | inactive | – | – | – | – | 0.545% [at 11.6 µM] | 5.19% [at 11.5 µM] | -0.592% [at 11.6 µM] | 3.42% [at 11.5 µM]
